Test results taken from PubChem BioAssay (EPA / NIEHS).
Results filed as inconclusive are left out. Active and inactive are the calls of the source. The calls were made as follows, unless noted: active = hit-call score of the fitted dose curve at least 0.9, where 1 is the maximum; inconclusive = response in the unintended direction; inactive = score below 0.9.

Key:
[1] = molecular target: Cellular tumor antigen p53 (Homo sapiens) (UniProt P04637); assay: TOX21_p53_BLA_p2_ratio: Tox21 HCT-116 p53 Agonism Beta-lactamase Assay, Ratio, Phase 2 (AID 2283592)
How it was run: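 In this cell-based reporter format, HCT116 cells were dosed with chemicals delivered from DMSO by 217-fold dilution and incubated 16 h at 37C. Emission at 460 and 530 nm after 2 h CCF4-AM loading provided the ratio, fitted upward versus DMSO.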

[2] = molecular target: Cellular tumor antigen p53 (Homo sapiens) (UniProt P04637); assay: TOX21_p53_BLA_p3_ratio: Tox21 HCT-116 p53 Agonism Beta-lactamase Assay, Ratio, Phase 3 (AID 2283596)
How it was run: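 HCT116 p53-bla cells (4000/well) given compound in DMSO (217-fold dilution) after 5 h, incubated 16 h at 37C. CCF4-AM substrate 2 h at room temperature; 460/530 nm emission ratio, gain fitted against DMSO.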

[3] = molecular target: Cellular tumor antigen p53 (Homo sapiens) (UniProt P04637); assay: TOX21_p53_BLA_p5_ratio: Tox21 HCT-116 p53 Agonism Beta-lactamase Assay, Ratio, Phase 5 (AID 2283599)
How it was run: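 HCT-116 cells carrying a p53-inducible beta-lactamase reporter were seeded at 4000 cells/well and dosed after 5 h with compound in DMSO (217-fold dilution). After 16 h at 37C, CCF4-AM substrate was added for 2 h, and the 460/530 nm emission ratio was scored as gain-of-signal versus DMSO.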

[4] = molecular target: Cellular tumor antigen p53 (Homo sapiens) (UniProt P04637); assay: TOX21_p53_BLA_p4_ratio: Tox21 HCT-116 p53 Agonism Beta-lactamase Assay, Ratio, Phase 4 (AID 2283601)
How it was run: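 HCT116 cells carrying an inducible beta-lactamase reporter were plated at 4000 cells/well, rested 5 h, then exposed to compounds in DMSO (217-fold dilution) for 16 h at 37C. CCF4-AM substrate was loaded 2 h at room temperature; 460/530 nm emission ratio scored gain-of-signal versus DMSO.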

[5] = TOX21_p53_BLA_p4_viability: Viability Assessment in the Tox21 HCT-116 p53 Agonism Beta-lactamase Assay, Phase 4 (AID 2283597);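 also: hits lower the luminescence signal meaning cytotoxicity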
How it was run: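 We seeded HCT116 p53 reporter cells at 4000/well and waited 5 h. We then added compounds in DMSO at a 217-fold dilution and incubated for 16 h. Viability was read as CellTiter-Glo luminescence after 30 min at RT.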

[6] = TOX21_p53_BLA_p5_viability: Viability Assessment in the Tox21 HCT-116 p53 Agonism Beta-lactamase Assay, Phase 5 (AID 2283600)
How it was run: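 Compounds, pinned from DMSO at 217-fold dilution, were left on the cells for 16 h. The viability endpoint was ATP content measured by CellTiter-Glo luminescence, where falling signal reflects cytotoxicity.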

[7] = CCTE_Harrill_HTTr_Apoptosis_MCF7: CCTE's 6-hour Apoptosis Assessment for the High-Throughput Transcriptomics (HTTr) Platform, in MCF-7 cells cultured in DMEM + 10% fetal bovine serum, Harrill Lab (AID 2284011; active = hit-call score of the fitted dose curve at least 0.9, where 1 is the maximum; inactive = score below 0.9)
How it was run: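 Read-out: CellEvent Caspase 3/7 Green signal by high content imaging, gain-of-signal indicating apoptosis. MCF-7 cells, DMEM + 10% FBS, eight-point dilution series, 6 h exposure. Curves fitted bidirectionally relative to DMSO negative control.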

Measured: AC50

Chain of Cellular tumor antigen p53 (Homo sapiens) (P04637 whole entry, looked up): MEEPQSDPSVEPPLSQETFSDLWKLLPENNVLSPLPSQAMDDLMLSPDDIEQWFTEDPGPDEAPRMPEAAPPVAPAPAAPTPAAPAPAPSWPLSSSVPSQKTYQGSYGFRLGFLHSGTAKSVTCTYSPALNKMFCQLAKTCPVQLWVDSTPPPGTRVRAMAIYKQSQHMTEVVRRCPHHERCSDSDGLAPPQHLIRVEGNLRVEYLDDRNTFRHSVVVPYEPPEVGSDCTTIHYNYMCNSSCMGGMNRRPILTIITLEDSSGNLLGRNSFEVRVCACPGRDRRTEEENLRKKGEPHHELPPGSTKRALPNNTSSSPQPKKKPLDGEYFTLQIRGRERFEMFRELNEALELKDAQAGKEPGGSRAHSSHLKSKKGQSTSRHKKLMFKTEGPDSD

CCCCCCCCn1cc[n+](C)c1
active: [1] 9.49 µM [middle of 4 runs] | [2] 14.7 µM [middle of 4 runs]
inactive: [3] | [4]

CNCC(=O)c1ccc(O)c(O)c1
inactive: [1] | [2] | [5] | [6]

CC(NC(C)(C)C)C(=O)c1cccc(Cl)c1 (configuration not stated)
inactive: [1] | [2] | [3] | [4]

CCCN1CCC[C@H](c2cccc(O)c2)C1
inactive: [1] | [2] | [3] | [4]

O=C(N[C@H]1N=C(c2ccccc2F)c2cccc3c2N(CC3)C1=O)c1cc2ccccc2[nH]1
inactive: [1] | [2] | [3] | [4]

CCOP(=O)(OCC)OP(=O)(OCC)OCC
inactive: [1] | [2] | [3] | [4]

CN1[C@@H]2CC[C@H]1CC(O)C2 (some centres not stated)
not listed: [5] | [7]
inactive: all other assays above

O=S(=O)(Cl)Cl
inactive: [1] | [3] | [6]

S=C=Nc1ccccc1
inactive: [1] | [2] | [6]

NC(=O)C(Cl)Cl
inactive: [1] | [5] | [3] | [4]

N#CCCC#N
inactive: [1] | [5] | [6]

CC(C)(CCl)C(=O)Cl
inactive: [1] | [5] | [3] | [6]

ClP(Cl)(Cl)(Cl)Cl
inactive: [1] | [2] | [4]

CC[C@H]1C[C@@H]2C[C@H]3c4[nH]c5ccc(OC)cc5c4CCN(C2)[C@@H]13
inactive: [1] | [2] | [4]

c1cc2c(c(N3CCNCC3)c1)OCCO2
inactive: [1] | [5] | [3]

CCCCCCCCCCCCCCCl
inactive: [1] | [5] | [3] | [4]

OC(Cn1cncn1)(c1ccc(F)cc1)c1ccccc1F (configuration not stated)
inactive: [1] | [5] | [3] | [7]

CNNC
inactive: [1] | [3] | [6]

[O-][Br+2]([O-])O
inactive: [1] | [5] | [4]

CCOc1cc(OP(=S)(OC)OC)nc(CC)n1
inactive: [1] | [2] | [4]

O=C1CC[C@@]2(O)[C@H]3Cc4ccc(O)c5c4[C@@]2(CCN3CC2CC2)[C@H]1O5
inactive: [1] | [2] | [4]

CC(C)=CCOc1c2occc2cc2ccc(=O)oc12
not listed: [2] | [7]
inactive: all other assays above

Cc1ncc(CNC(=O)N(CCCl)N=O)c(N)n1
inactive: [1] | [2] | [3] | [4]

ClCC(Cl)(Cl)Cl
inactive: [1] | [3] | [6]

COc1cc(CC(C)N)cc(OC)c1OC (configuration not stated)
inactive: [1] | [5] | [3] | [4]

CSSC
inactive: [1] | [2] | [6]

CC(C)(Cl)[N+](=O)[O-]
inactive: [1] | [2] | [6] | [4]

CC(Cl)C(C)Cl (configuration not stated)
inactive: [1] | [5] | [3]

COc1c(C(C)(C)C)cc([N+](=O)[O-])c(C)c1[N+](=O)[O-]
inactive: [1] | [2] | [6] | [4]

C=CCN1C[C@H](C)N([C@H](c2ccc(C(=O)N(CC)CC)cc2)c2cccc(OC)c2)C[C@H]1C
inactive: [1] | [5] | [3] | [4]

CC(C)=CCN1CC[C@@]2(C)c3cc(O)ccc3C[C@@H]1[C@@H]2C
inactive: [2] | [6] | [4]
active: [1] 86.2 µM

COc1ccc(C(=O)N2CCCC2=O)cc1
inactive: [1] | [5] | [3] | [6]
